Test results as given in PubChem BioAssay (NCI).
Where “and” joins values, the source holds several entries; their conditions need not be identical. Equal values may be shown once. About 83,000 compounds went through this panel and 20% of them were active in at least one assay; those are over-represented in the sample as a whole.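 How to read the values: 0–100, growth inhibition (40 = 60% inhibited); 0, no net growth; -100 to 0, cell death (-40 = 40% of starting cells died; -100 = all dead).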 Calls of active or inactive are those of the source. How the source made its calls: active means growth percent below 10; inactive means the rest.

Each compound was assayed on UACC-62 melanoma (assay: NCI-60 one-dose screen, 48 h (100 = growth as untreated, 0 = no growth, -100 = all killed)). Conditions: 10 µM unless noted.

Q: For CCCCCC(O)(CCCCC)CCCCCCCCC1=C(O)c2ccccc2C(=O)C1=O, which growth is on record?
A: -74.8% [100 µM] (active) and -14.4% [100 µM] (active)

Q: Which growth does the source give for C=CCn1c2c(c3ccccc3c1=O)C(=O)c1ccccc1-2 here?
A: 66.9% [100 µM] (inactive) and 11.1% [100 µM] (inactive)

Q: CNC(=S)c1nnsc1N was tested. Which growth did it give?
A: 70.7% [100 µM] (inactive) and -2.69% [100 µM] (active)

Q: Which growth does the source give for COc1cc2oc3c(c(=O)c2c(O)c1/C=C/C(C)C)CCC(C)(C)Oc1cc(O)ccc1-3 here?
A: -23.1% [100 µM] (active) and -100% [100 µM] (active)

Q: Which growth does the source give for Cc1coc2c1C(OC(=O)C(C)C)C1(C)C(C)CCC(O)C1C2=O (centres undefined) here?
A: 39% [100 µM] (inactive) and 18.7% [100 µM] (inactive)

Q: Which growth does the source give for CC1CC(C(=O)OC2OC(COC3OC(CO)C(OC4OC(C)C(O)C(O)C4O)C(O)C3O)C(O)C(O)C2O)C2CCC3(C)C(=CCC4(C)C3CCC3C(C)(CO)C(O)C(O)CC34C)C2C1C (centres undefined) here?
A: -93.3% [100 µM] (active) and -100% [100 µM] (active)

Q: With COc1ccc(C)cc1NC(=S)C#N as the compound, how does the growth read?
A: 74.4% [100 µM] (inactive) and 31.4% [100 µM] (inactive)

Q: Which growth does the source give for CC1CC2(OC2C)C(=O)OC2CCN(C)C/C=C(/COC(=O)C1(C)O)C2=O (centres undefined) here?
A: 89.6% [100 µM] (inactive) and 94.3% [100 µM] (inactive)

Q: How did the growth turn out when C=C1C2CCC3C4(C)CCCC(C)(C(=O)O)C4CCC3(C2)C1OC(=O)/C(C)=C/C (centres undefined) was run?
A: -47.9% [100 µM] (active) and 42.1% [100 µM] (inactive)
